The values that follow come from PubChem BioAssay (Tox21).

SMILES strings stand for the structures. Several values for one entry are separate records, joined by “and”; a condition that tells them apart may be missing. Equal values may be shown once. Results filed as inconclusive are left out. A call without a number means that no potency is given here. Activity calls are given as the source filed them. Calls come from the whole dose curve.
Potency is the fitted concentration of half-maximal effect.

The target in the assay is Thyrotropin receptor (Homo sapiens) (UniProt P16473). Briefly: qHTS assay to identify small molecule agonists of the thyroid stimulating hormone receptor (TSHR) signaling pathway (AID 1224843). Note: nearly all actives have a fitted effect of over 45% in size. The conditions noted are these: TSHR-HEK293 cells, cAMP HTRF, agonist mode, 30 min; series mostly up to 92.4 µM. The method, boiled down: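 TSHR-expressing HEK293 cells (800 per well) were exposed to compounds for 30 min at room temperature. cAMP was then detected by HTRF competition with cAMP-d2 and anti-cAMP cryptate, read after 1 h at room temperature. Fifteen concentrations, triplicate.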
Sequence of Thyrotropin receptor (Homo sapiens) (P16473 whole entry, looked up): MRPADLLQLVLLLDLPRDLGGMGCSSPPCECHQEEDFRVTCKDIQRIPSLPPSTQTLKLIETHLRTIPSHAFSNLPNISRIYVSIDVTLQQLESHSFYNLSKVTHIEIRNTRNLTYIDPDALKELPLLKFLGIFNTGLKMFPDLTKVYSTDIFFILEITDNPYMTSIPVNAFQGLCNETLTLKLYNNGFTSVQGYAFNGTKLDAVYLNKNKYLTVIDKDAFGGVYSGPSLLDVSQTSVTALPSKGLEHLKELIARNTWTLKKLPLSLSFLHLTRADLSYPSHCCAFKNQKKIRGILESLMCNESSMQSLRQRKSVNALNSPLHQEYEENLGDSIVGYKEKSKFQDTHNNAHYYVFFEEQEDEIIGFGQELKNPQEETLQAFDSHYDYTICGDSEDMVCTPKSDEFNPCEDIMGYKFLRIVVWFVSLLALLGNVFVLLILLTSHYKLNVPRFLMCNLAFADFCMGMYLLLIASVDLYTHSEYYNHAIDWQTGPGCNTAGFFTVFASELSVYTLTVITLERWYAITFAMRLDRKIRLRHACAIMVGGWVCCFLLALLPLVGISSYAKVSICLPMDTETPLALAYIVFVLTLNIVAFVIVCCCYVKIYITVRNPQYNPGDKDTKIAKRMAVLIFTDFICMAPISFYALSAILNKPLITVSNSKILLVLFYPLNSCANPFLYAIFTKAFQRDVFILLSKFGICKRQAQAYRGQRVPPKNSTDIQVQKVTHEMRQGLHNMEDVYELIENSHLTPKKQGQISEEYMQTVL
With `CNC[C@H](O)c1ccc(O)c(O)c1`, the Potency was 770 nM (active) and 2.31 µM (active).

Consider `C=CCOC(=O)C(=C)C`, for which the Potency result is “inactive”.

With `CCCCCC1C(=O)CCC1CC(=O)OC` (stereo not given), the Potency result was “inactive”.

In the case of `CC(=O)O[C@]1(C(C)=O)CC[C@H]2[C@@H]3C=C(Cl)C4=CC(=O)CC[C@]4(C)[C@H]3CC[C@@]21C`, the Potency entry is “inactive”.

Take `IC(I)I`: the Potency result is “inactive”.

Turning to `OC[C@@H](O)[C@@H](O[C@@H]1O[C@H](CO)[C@H](O)[C@H](O)[C@H]1O)[C@H](O)[C@@H](O)CO`, the Potency result was “inactive”.

In the case of `C=CC(C)(O)CCC=C(C)C` (stereo not given), the Potency result is “inactive”.

On to `C=C[Si](OCCOC)(OCCOC)OCCOC`, for which the Potency result was “inactive”.

Regarding `Clc1ccc(Sc2cc(Cl)c(Cl)cc2Cl)cc1`, the Potency entry was “inactive”.

Regarding `CC(=O)OC(C)C`, the Potency result is “inactive”.

Take `O=C(O)CCCCCCCCCCCC(=O)O`: the Potency entry is “inactive”.

Consider `[O-]/[N+](=N\O)c1ccccc1`, for which the Potency result was “inactive”.

On to `OC[C@H]1O[C@@H]2O[C@H]3[C@H](O)[C@@H](O)[C@@H](O[C@H]4[C@H](O)[C@@H](O)[C@@H](O[C@H]5[C@H](O)[C@@H](O)[C@@H](O[C@H]6[C@H](O)[C@@H](O)[C@@H](O[C@H]7[C@H](O)[C@@H](O)[C@@H](O[C@H]1[C@H](O)[C@H]2O)O[C@@H]7CO)O[C@@H]6CO)O[C@@H]5CO)O[C@@H]4CO)O[C@@H]3CO`, for which the Potency entry was “inactive”.

On to `CC(C)[N+](C)(CCOC(=O)C1c2ccccc2Oc2ccccc21)C(C)C`, for which the Potency result is “inactive”.

With `Nc1ccc2c(O)cc(S(=O)(=O)O)cc2c1`, the Potency result is “inactive”.
